Molecules are shown by their SMILES. Screen size: about 390,000 compounds; about 910 (0.23%) were called active. Another 5% or so got no clear call; they are omitted. This is one part of a sample in which actives are shown more often than they occur. The rule behind the calls is not given here.

This assay deals with T1, Ubiquitin carboxyl-terminal hydrolase 1 (Homo sapiens) (UniProt O94782).
T1 sequence (whole entry): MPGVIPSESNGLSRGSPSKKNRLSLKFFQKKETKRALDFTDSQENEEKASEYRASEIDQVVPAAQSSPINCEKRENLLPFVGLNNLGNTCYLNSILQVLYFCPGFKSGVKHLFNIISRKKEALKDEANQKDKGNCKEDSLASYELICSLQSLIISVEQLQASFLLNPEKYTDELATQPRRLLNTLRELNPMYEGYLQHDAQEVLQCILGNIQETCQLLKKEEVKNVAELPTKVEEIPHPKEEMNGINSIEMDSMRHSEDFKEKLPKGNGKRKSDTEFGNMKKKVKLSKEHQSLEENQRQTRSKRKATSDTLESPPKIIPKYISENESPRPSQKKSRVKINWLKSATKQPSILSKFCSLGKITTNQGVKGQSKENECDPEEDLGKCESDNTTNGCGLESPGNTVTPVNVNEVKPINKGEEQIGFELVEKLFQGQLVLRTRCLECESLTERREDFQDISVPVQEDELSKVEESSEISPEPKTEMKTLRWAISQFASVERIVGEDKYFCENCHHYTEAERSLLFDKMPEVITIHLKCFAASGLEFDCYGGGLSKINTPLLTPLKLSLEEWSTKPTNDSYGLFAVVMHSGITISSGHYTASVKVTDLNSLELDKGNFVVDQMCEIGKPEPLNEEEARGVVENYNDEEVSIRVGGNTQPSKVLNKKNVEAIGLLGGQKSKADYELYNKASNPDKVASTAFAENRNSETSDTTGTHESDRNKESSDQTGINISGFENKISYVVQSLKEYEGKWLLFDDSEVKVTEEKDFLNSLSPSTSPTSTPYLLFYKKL
Briefly: Inhibitors of USP1/UAF1: Primary Screen. Format: functional.
With `CCOC(=O)C(C)C(C)=O` (stereo unspecified), the Potency is 355 µM (active).

The values are drawn from ChEMBL document CHEMBL1201862, “PubChem BioAssay data set” (2004).
